Source: PubChem BioAssay (Tox21)
Inconclusive results are not listed. A call without a number means that no potency is given here. Calls of active or inactive are those of the source. Unless noted, calls follow the shape of the dose curve; as a rule, active = well fitted curve in the direction sought with a large enough effect in the repeat runs; inconclusive = weak or mixed curves; inactive = no such curve, though single readings can be large; an effect the other way counts as inactive or inconclusive.

Tests used:
[1] = qHTS assay to identify small molecule agonists of the androgen receptor (AR) signaling pathway in the presence of an antagonist - cell viability counter screen (AID 1259379);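 also: MDA-kb2 human breast cancer cells carrying an MMTV luciferase reporter; series mostly up to about 92 µM; nearly all actives have a fitted effect of over 25% in size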
In short: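 Nilutamide-containing (3.0uM final) MDA-kb2 cultures, 3,000 cells/well, were treated with compounds across 15 concentrations. After 16 hr at 37C with no CO2, cell viability was determined by CellTiter-Fluor fluorescence in the luciferase assay wells.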

[2] = qHTS assay to identify small molecule agonists of the estrogen receptor beta (ER-beta) signaling pathway - cell viability counter screen (AID 1259380); also: nearly all actives have a fitted effect of over 30% in size; also: potency is read from the fitted curve at half-maximal effect
In short: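 Steps: plate ER-beta-UAS-bla HEK293T cells, rest 6 hr; add compounds in DMSO; incubate 16 hr at 37C, 5% CO2; add FRET substrate 2 hr; add CellTiter-Glo, wait 30 min at room temperature; read luminescence.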

[3] = molecular target: Androgen receptor (Homo sapiens) (UniProt P10275); assay: qHTS assay to identify small molecule agonists of the androgen receptor (AR) signaling pathway in the presence of an antagonist (AID 1259381; calls by dose curve; also: nearly all actives have a fitted effect of over 15% in size)
Androgen receptor (Homo sapiens), sequence (P10275 whole entry, looked up): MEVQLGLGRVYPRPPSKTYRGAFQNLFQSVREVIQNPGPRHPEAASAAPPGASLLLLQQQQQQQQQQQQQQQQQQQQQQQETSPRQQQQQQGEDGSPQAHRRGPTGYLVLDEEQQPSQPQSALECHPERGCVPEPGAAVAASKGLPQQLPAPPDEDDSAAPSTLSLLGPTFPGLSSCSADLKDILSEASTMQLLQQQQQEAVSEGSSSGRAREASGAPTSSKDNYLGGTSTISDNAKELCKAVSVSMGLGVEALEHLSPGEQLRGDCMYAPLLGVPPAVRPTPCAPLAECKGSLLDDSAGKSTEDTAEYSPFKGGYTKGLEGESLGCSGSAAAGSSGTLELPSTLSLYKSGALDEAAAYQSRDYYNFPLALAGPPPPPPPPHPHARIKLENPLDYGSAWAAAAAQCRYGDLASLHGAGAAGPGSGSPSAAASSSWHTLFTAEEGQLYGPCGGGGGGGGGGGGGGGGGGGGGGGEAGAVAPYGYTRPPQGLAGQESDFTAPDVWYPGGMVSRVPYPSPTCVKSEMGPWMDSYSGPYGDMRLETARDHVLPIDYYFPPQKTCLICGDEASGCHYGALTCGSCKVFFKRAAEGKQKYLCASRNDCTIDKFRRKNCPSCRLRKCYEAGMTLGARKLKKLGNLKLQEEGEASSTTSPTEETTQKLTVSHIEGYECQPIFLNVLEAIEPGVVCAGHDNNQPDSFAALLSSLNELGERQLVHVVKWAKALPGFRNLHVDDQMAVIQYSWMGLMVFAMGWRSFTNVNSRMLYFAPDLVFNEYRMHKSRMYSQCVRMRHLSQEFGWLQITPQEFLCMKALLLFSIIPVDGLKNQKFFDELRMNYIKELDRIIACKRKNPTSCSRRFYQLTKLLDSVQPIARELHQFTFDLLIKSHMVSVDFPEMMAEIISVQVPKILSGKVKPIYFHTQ
In short: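 Reporter-gene luminescence from MDA-kb2 cells exposed 16hr at 37C (0% CO2) to 15-point compound titrations with 3.0uM final nilutamide as AR antagonist.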

[4] = molecular target: Estrogen receptor (Homo sapiens) (UniProt P03372); assay: qHTS assay to identify small molecule agonists of the estrogen receptor alpha (ER-alpha) signaling pathway in the presence of an antagonist (AID 1259383; calls by dose curve; also: top concentration of the series differs between compounds; nearly all actives have a fitted effect of over 15% in size)
Estrogen receptor (Homo sapiens), sequence (P03372 whole entry, looked up): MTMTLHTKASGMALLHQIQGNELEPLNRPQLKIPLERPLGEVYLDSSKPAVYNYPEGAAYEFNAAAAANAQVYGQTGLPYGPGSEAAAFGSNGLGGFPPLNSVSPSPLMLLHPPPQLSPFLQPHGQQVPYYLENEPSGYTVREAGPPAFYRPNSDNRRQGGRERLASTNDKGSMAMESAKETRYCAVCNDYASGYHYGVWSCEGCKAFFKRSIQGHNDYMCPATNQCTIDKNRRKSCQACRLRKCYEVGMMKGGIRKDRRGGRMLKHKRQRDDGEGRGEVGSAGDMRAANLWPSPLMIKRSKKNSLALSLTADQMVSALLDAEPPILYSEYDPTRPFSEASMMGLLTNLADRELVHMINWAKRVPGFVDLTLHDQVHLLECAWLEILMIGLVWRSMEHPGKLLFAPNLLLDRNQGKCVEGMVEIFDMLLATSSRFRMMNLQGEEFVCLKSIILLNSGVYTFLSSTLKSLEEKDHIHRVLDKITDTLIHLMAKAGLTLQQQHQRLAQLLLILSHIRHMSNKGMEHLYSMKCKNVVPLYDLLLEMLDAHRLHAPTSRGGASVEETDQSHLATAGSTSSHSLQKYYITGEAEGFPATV
In short: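 Readout was ERE-driven luciferase luminescence in VM7Luc4E2 cells, which express full-length ER-alpha endogenously. Compounds were tested at 15 concentrations for 22hr alongside 10.0nM ICI-182,780 (final concentration).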

[5] = qHTS assay to identify small molecule agonists or antagonists of the thyroid stimulating hormone receptor (TSHR) signaling pathway - wild type cell line counter screen (AID 1259384; calls by dose curve; also: potency is read from the fitted curve at half-maximal effect)
In short: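 Counter screen in untransfected Hek293: compounds (15-point titration, triplicate) plus phosphodiesterase inhibitor Ro20-1724 added after 18 h plating; 30 min RT. Intracellular cAMP via competitive d2/cryptate immunoassay, 1 h incubation.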

[6] = qHTS assay to identify small molecule agonists of the estrogen receptor alpha (ER-alpha) signaling pathway in the presence of an antagonist - cell viability counter screen (AID 1259386);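 also: series mostly up to about 92 µM; cells exposed to compounds for 22 h at 37 °C before the viability read; nearly all actives have a fitted effect of over 30% in size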
In short: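 In this counter screen, compound effects on VM7Luc4E2 viability were tested in the presence of the antagonist ICI-182,780 at 10.0nM final. Compounds were dosed at 15 concentrations, exposure lasted 22hr, and the CellTiter-Fluor signal was read.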

[7] = molecular target: Progesterone receptor (Homo sapiens) (UniProt P06401); assay: qHTS assay to identify small molecule agonists of the progesterone receptor (PR) signaling pathway (AID 1346784; calls by dose curve; also: nearly all actives have a fitted effect of over 30% in size)
Progesterone receptor (Homo sapiens), sequence (P06401 whole entry, looked up): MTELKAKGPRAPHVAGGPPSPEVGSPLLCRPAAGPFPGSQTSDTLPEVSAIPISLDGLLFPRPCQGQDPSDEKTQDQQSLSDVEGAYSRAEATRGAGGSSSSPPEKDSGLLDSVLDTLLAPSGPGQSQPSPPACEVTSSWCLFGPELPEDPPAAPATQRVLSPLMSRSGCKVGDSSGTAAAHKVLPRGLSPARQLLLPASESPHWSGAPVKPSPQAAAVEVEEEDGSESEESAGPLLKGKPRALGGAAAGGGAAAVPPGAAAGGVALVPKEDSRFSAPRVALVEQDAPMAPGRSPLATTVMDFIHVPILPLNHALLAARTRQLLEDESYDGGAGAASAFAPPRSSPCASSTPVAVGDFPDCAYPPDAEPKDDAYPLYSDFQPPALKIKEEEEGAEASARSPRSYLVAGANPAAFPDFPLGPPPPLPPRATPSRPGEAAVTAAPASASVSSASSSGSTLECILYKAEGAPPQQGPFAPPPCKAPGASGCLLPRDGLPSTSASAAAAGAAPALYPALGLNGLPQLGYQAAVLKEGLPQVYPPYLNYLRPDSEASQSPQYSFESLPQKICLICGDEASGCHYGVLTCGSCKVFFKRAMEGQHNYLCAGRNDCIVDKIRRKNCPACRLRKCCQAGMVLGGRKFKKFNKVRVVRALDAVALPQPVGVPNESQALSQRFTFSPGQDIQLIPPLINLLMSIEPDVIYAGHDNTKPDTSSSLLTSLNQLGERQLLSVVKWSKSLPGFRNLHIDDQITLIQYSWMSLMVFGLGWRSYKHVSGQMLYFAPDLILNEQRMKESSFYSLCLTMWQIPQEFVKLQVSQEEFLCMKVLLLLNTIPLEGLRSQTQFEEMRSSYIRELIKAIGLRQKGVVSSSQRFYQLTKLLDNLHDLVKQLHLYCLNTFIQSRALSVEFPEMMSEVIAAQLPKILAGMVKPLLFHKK
In short: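 Beta-lactamase reporter read-out: after 16 hr compound treatment at 37C and a further 2 hr at room temperature with LiveBLAzer B/G FRET substrate, fluorescence was measured in PR-UAS-bla HEK 293T cells grown in 2% charcoal-stripped serum.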

[8] = molecular target: Progesterone receptor (Homo sapiens) (UniProt P06401); assay: qHTS assay to identify small molecule antagonists of the progesterone receptor (PR) signaling pathway (AID 1346795; active = well fitted inhibition curve with a large enough effect in the signal ratio in the repeat runs, not every such curve was filed as active; the % refers to the signal ratio)
In short: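 Read-out is fluorescence from the LiveBLAzer B/G FRET substrate, cleaved by a UAS-controlled beta-lactamase in PR-UAS-bla HEK293T cells after 16 hr exposure to compound plus 1 nM promegestone (final), followed by 2 hr at room temperature.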

[9] = qHTS assay to identify small molecule antagonists of the progesterone receptor (PR) signaling pathway - cell viability counter screen (AID 1346798);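 also: HEK293T PR-UAS-bla cells stimulated with the agonist R5020; series mostly up to about 92 µM; nearly all actives have a fitted effect of over 50% in size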
In short: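 HEK293T PR-UAS-bla, 2% charcoal-stripped FBS; 4 hr pre-plate; cpd + R5020, 16 h 37C; LiveBLAzer read first; then CellTiter-Glo 30 min RT, luminescence.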

[10] = qHTS assay to identify small molecule agonists of the progesterone receptor (PR) signaling pathway - cell viability counter screen (AID 1346799; calls by dose curve; also: nearly all actives have a fitted effect of over 45% in size; also: potency is read from the fitted curve at half-maximal effect)
In short: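 Luminescence from CellTiter-Glo, added after the beta-lactamase FRET read in the same wells, gave cytotoxicity in PR-UAS-bla HEK293T cells treated with compounds for 16 hr at 37C.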

[11] = qHTS assay to identify small molecule antagonists of the TGF-beta/Smad signaling pathway - cell viability counter screen (AID 1346824); also: nearly all actives have a fitted effect of over 50% in size
In short: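 Cytotoxicity counter-screen run in the same wells as the beta-lactamase Smad reporter read: CellTiter-Glo luminescence after 30 min at room temperature. HEK 293T SBE-bla cells had 5 hr compound exposure at 37 C with TGF-beta1 (0.25 ng/mL stock).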

[12] = qHTS assay to identify small molecule agonists of the TGF-beta/Smad signaling pathway - cell viability counter screen (AID 1346829); also: top concentration of the series differs between compounds; nearly all actives have a fitted effect of over 45% in size
In short: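 In parallel with the Smad reporter read, viability of HEK 293T cells stably carrying SBE-bla is quantified by ATP luminescence following 5 hr compound treatment.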

[13] = molecular target: Thyrotropin-releasing hormone receptor (Homo sapiens) (UniProt P34981); assay: qHTS assay to identify small molecule antagonists of the thyrotropin-releasing hormone receptor (TRHR) signaling pathway (AID 1346877; active = well fitted inhibition curve with a large enough effect in the repeat runs, not every such curve was filed as active; also: series mostly up to about 51 µM)
Thyrotropin-releasing hormone receptor (Homo sapiens), sequence (P34981 whole entry, looked up): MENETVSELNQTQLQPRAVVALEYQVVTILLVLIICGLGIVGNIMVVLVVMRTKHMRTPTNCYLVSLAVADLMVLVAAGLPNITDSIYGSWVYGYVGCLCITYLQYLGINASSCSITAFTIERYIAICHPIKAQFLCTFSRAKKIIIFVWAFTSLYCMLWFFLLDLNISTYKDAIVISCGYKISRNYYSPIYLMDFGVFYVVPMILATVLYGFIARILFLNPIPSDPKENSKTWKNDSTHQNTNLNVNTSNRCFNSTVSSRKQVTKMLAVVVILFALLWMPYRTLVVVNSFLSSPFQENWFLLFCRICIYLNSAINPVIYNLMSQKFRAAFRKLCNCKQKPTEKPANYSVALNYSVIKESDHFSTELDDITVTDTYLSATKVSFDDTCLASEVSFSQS
In short: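 Kinetic fluorescence (3 min, 1 s resolution) following stimulation with TRH at 1 nM final; HEK293 cells bearing human TRHR; 5 min compound preincubation at RT; concentration-response over 15 points, triplicates.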

[14] = molecular target: Thyrotropin-releasing hormone receptor (Homo sapiens) (UniProt P34981); assay: qHTS assay to identify small molecule agonists of the thyrotropin-releasing hormone receptor (TRHR) signaling pathway (AID 1346891; calls by dose curve; also: series mostly up to about 58 µM)
In short: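 Intracellular calcium rise, read as fluorescence every second for 3 min, served as the agonist signal in dye-loaded HEK293 cells expressing TRHR; each compound ran at 15 concentrations in triplicate.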

[15] = Human pregnane X receptor (PXR) small molecule agonists, qHTS cell viability counter screen (AID 1346977); also: nearly all actives have a fitted effect of over 50% in size
In short: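 PXR-Luc HepG2, 2,000 cells/well, 5% charcoal-stripped FBS; 5hr settle; cpd 24hr, 37C/5% CO2; CellTiter-Fluor at 23hr, read 1hr later (fluorescence).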

[16] = qHTS assay to identify small molecule antagonists of the estrogen receptor beta (ER-beta) signaling pathway - cell viability counter screen (AID 1259382);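 also: HEK293T cells carrying ER-beta-UAS-bla reporter stimulated with estradiol; series mostly up to about 92 µM; nearly all actives have a fitted effect of over 55% in size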
In short: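 Viability is scored by CellTiter-Glo luminescence (30 min, room temperature) in ER-beta-UAS-bla HEK293T wells already read for reporter fluorescence. Compound exposure lasts 16 hr at 37C alongside 1nM 17-beta-estradiol in charcoal-stripped serum medium.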

[17] = molecular target: Thyrotropin receptor (Homo sapiens) (UniProt P16473); assay: qHTS assay to identify small molecule antagonists of the thyroid stimulating hormone receptor (TSHR) signaling pathway (AID 1259385; calls by dose curve; also: nearly all actives have a fitted effect of over 20% in size)
Thyrotropin receptor (Homo sapiens), sequence (P16473 whole entry, looked up): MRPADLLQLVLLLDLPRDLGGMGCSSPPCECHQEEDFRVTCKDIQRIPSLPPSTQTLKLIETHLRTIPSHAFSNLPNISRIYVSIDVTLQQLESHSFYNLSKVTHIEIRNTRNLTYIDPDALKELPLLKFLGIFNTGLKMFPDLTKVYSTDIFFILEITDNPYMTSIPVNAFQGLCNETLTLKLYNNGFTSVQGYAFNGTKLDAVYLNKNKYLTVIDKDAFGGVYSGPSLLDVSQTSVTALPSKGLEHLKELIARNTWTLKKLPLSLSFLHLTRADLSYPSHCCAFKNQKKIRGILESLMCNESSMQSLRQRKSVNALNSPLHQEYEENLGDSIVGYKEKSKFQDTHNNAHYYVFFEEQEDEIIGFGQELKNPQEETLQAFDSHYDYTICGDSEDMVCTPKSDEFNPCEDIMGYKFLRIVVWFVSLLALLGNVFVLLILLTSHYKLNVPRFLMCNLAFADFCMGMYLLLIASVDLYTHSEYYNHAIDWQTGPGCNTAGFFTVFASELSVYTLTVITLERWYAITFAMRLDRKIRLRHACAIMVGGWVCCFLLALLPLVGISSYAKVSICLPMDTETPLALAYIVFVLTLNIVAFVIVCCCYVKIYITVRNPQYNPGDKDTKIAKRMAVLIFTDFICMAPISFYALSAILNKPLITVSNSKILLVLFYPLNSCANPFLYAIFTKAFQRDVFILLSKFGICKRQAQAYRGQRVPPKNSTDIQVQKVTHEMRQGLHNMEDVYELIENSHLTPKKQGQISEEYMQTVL
In short: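 Antagonist mode: compound-treated TSHR-expressing HEK293 cells were stimulated with 1.5 ng/mL TSH (final) in presence of Ro20-1724 for 30 min at RT. HTRF cAMP detection after 1 h; each compound tested at 15 concentrations, triplicate.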

[18] = qHTS assay to identify small molecule agonists of the TGF-beta/Smad signaling pathway (AID 1346859; active = well fitted activation curve with a large enough effect in the signal ratio in the repeat runs, not every such curve was filed as active; the % refers to the signal ratio; also: series mostly up to about 77 µM)
In short: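 SBE-bla HEK 293T, 4,000 cells/well, plated o/n; cpd in DMSO, 5 hr, 37 C/5% CO2; B/G FRET substrate 2 hr RT; ex 405, em 460/530 nm.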

SMILES	Potency [1]	Potency [2]	Potency [3]	Potency [4]	Potency [5]	Potency [6]	Potency [7]	Potency [8]	Potency [9]	Potency [10]	outcome [11]	Potency [12]	outcome [13]	outcome [14]	Potency [15]	Potency [16]	Potency [17]	Potency [18]
CCCCC[C@H](O)/C=C/[C@H]1[C@H](O)CC(=O)[C@@H]1C/C=C\CCCC(=O)O	inactive	inactive	inactive	inactive	17.4 nM (active)	inactive	inactive	inactive	inactive	inactive	inactive	inactive	inactive	inactive	inactive	–	–	–
CC(=O)C(=O)CC(C)C	inactive	inactive	–	inactive	inactive	inactive	inactive	–	–	inactive	inactive	inactive	inactive	inactive	inactive	inactive	inactive	inactive
CC(CCc1ccc(O)cc1)NCCc1ccc(O)c(O)c1 (stereo not given)	inactive	inactive	–	inactive	inactive	–	–	inactive	inactive	inactive	inactive	inactive	inactive	–	inactive	inactive	inactive	inactive
CC(C)CC(O)CC(C)C	inactive	inactive	–	inactive	inactive	inactive	inactive	–	–	inactive	inactive	inactive	inactive	inactive	inactive	inactive	inactive	–
Nc1ccc(NC(=O)c2ccc(N)cc2)cc1	inactive	54.5 µM (active)	inactive	inactive	–	inactive	–	inactive	inactive	54.5 µM (active)	inactive	inactive	inactive	inactive	–	–	–	–
Cc1ccc(NC(=O)N(C)C)cc1NC(=O)N(C)C	inactive	inactive	–	inactive	inactive	inactive	inactive	inactive	inactive	inactive	–	inactive	inactive	inactive	inactive	inactive	–	inactive
CCC(CO)(CO)[N+](=O)[O-]	inactive	inactive	–	inactive	inactive	inactive	–	inactive	inactive	inactive	inactive	–	–	–	inactive	inactive	inactive	inactive
COc1cc(OC)c2ccc(=O)oc2c1	inactive	inactive	inactive	inactive	inactive	–	inactive	–	inactive	inactive	–	inactive	–	–	inactive	inactive	–	inactive
